Laboratory results: PubChem BioAssay (Tox21)
Values joined by “and” are separate entries in the source; they are usually repeats but may differ in a detail not shown here. Equal entries are not always repeated. Records with an inconclusive call do not appear. A call without a number means that no potency is given here. More than one record can exist for a structure, and the calls need not agree. Active and inactive are the calls of the source. Unless noted, the call rests on the fitted dose curve; in most records, active means well fitted curve in the direction sought with a large enough effect in the repeat runs; inconclusive means weak or mixed curves; inactive means no such curve, though single readings can be large; an effect the other way counts as inactive or inconclusive.

Key:
[1] = qHTS assay to identify small molecule agonists of the hypoxia (HIF-1) signaling pathway - cell viability counter screen (AID 1224844; calls by dose curve; further: nearly all actives have a fitted effect of over 50% in size; further: potency means the concentration at half of the fitted maximal effect)
Method in brief: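 Luminescent ATP content (CellTiter-Glo, 30 min, room temperature) served as the viability measure in HRE-bla ME-180 cells exposed to compounds for 17 hrs in low-serum medium (0.5% dialyzed FBS).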

[2] = qHTS assay to identify small molecule agonists of H2AX (AID 1224845; active means well fitted activation curve with a large enough effect in the signal ratio in the repeat runs, not every such curve was filed as active; the % refers to the signal ratio; further: potency means the concentration at half of the fitted maximal effect)
Method in brief: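 Wild-type CHO-K1 cells, plated overnight, exposed 3hr at 37C to 15 concentrations (0.76% DMSO final). Lysed, then HTRF anti-pH2AX (S139) cryptate and anti-H2AX-d2 antibodies, 24 hr room temperature; 665/620 nm emission read.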

[3] = qHTS assay to identify small molecule agonists of the hypoxia (HIF-1) signaling pathway (AID 1224846; active means well fitted activation curve with a large enough effect in the signal ratio in the repeat runs, not every such curve was filed as active; the % refers to the signal ratio)
Method in brief: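 Measured by blue/green FRET after loading CCF4-AM: beta-lactamase expressed from a hypoxia response element in ME-180 cells. Test agents were delivered in DMSO and left 17 hrs; cells had been plated 5 hrs earlier in low-serum (0.5% dialyzed FBS) medium.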

[4] = qHTS assay to identify small molecule agonists of H2AX - cell viability counter screen (AID 1224847; calls by dose curve; further: nearly all actives have a fitted effect of over 30% in size; further: potency means the concentration at half of the fitted maximal effect)
Method in brief: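 Quantitative HTS viability measurement: CHO-K1 wild-type cells in serum (10% FBS) medium, short 3 hr drug exposure at 37C with 0.76% DMSO, CellTiter-Glo luminescent detection.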

[5] = qHTS assay to identify small molecule antagonists of the estrogen related receptor (ERR) signaling pathway from Tox21 library (AID 1224848); further: nearly all actives have a fitted effect of over 50% in size; further: potency means the concentration at half of the fitted maximal effect
Method in brief: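 ERR reporter cell line (from NTP) seeded 2,000 cells/well, rested 6 h at 37 C/5% CO2, then pin-dosed with compounds in DMSO. After 18 h at 37 C, ONE-Glo added; luminescence read after 30 min at room temperature.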

[6] = qHTS assay to identify small molecule agonists of the estrogen related receptor (ERR) signaling pathway from Tox21 library (AID 1224849; calls by dose curve; further: nearly all actives have a fitted effect of over 15% in size); conditions: ERR reporter cell line, ONE-Glo luciferase, 18 h; at 92.4 µM (top of the series) unless noted
Method in brief: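 We plated ERR reporter cells, waited 6 h, added compounds in DMSO by pin tool and incubated them 18 h at 37 C. ONE-Glo was then added and luminescence read after 30 min.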

[7] = qHTS RealTime-Glo MT Cell Viability Assay in HEK293 cells - 32 hour (AID 1224868); further: nearly all actives have a fitted effect of over 50% in size; further: potency means the concentration at half of the fitted maximal effect
Method in brief: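 Cells + reagent dispensed (600 cells/well, HEK293) → 5 h at 37 C/5% CO2 → 23 nL compound in DMSO pinned → 40 h at 37 C → luminescence read at 0, 8, 16, 24, 32, 40 h.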

[8] = A CellTox Green Cytotoxicity Assay to monitor cytotoxicity in HEK293 cells - 0 hour (AID 1224869); further: nearly all actives have a fitted effect of over 50% in size
Method in brief: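 Each value comes from one timepoint of a single continuous run in which HEK293 cells with CellTox Green were exposed to compound for up to 40 h at 37 C, dye fluorescence rising with cell death.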

[9] = qHTS RealTime-Glo MT Cell Viability Assay in HepG2 cells - 24 hour (AID 1224867); further: nearly all actives have a fitted effect of over 50% in size; further: potency means the concentration at half of the fitted maximal effect
Method in brief: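 Real-time, nonlytic viability: 600 HepG2 cells/well mixed with NanoLuc enzyme plus prosubstrate; 5 h settle, compound (DMSO) added by pintool; luminescence monitored over 40 h at 37 C.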

[10] = qHTS RealTime-Glo MT Cell Viability Assay in HepG2 cells - 40 hour (AID 1224870); further: nearly all actives have a fitted effect of over 50% in size; further: potency means the concentration at half of the fitted maximal effect
Method in brief: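 HepG2 cells (600/well) mixed with RealTime-Glo MT reagent, settled 5 h at 37 C/5% CO2 before compound addition. Nonlytic NanoLuc luminescence from viable-cell prosubstrate reduction read repeatedly during 40 h treatment at 37 C.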

SMILES	Potency [1]	Potency [2]	outcome [3]	Potency [4]	Potency [5]	activity change, positive = activation [6]	Potency [7]	Potency [8]	Potency [9]	Potency [10]
CC(C)(C)C(O)/C(=C\c1ccc(Cl)cc1Cl)n1cncn1 (centres undefined)	inactive	inactive	inactive	122 µM (active)	33 µM (active)	-63.4% (inactive)	29.7 µM (active)	inactive	–	–
CCOCCOC(C)=O	inactive	inactive	inactive	inactive	inactive	–	inactive	inactive	inactive	inactive
N#CCCO	inactive	inactive	inactive	inactive	–	–	inactive	inactive	inactive	inactive
CC(C)(C)OO	inactive	inactive	inactive	inactive	–	–	inactive	inactive	inactive	inactive
Fc1cccc(Cl)c1CCl	inactive	inactive	inactive	inactive	–	–	inactive	inactive	inactive	inactive
C[C@]12Cc3nonc3C[C@@H]1CC[C@@H]1[C@@H]2CC[C@@]2(C)[C@H]1CC[C@]2(C)O	26.8 µM (active)	inactive	inactive	49.2 µM (active)	13.3 µM (active)	-58.3% [at 42.5 µM] (inactive)	21.3 µM (active)	inactive	inactive	inactive
O=[N+]([O-])c1cc(Cl)ccc1Cl	inactive	inactive	inactive	inactive	–	–	inactive	inactive	inactive	inactive
CN(CCCC(O)c1cccnc1)N=O (centres undefined)	inactive	inactive	inactive	inactive	–	–	inactive	inactive	inactive	inactive
CC(c1ccc(O)cc1)c1ccc(O)cc1	inactive	inactive and 56.6 µM (active)	inactive	inactive	inactive	-56.9% (inactive) and -6.34% (inactive)	45.9 µM (active)	inactive	inactive	inactive
NC(=O)CCl	inactive	inactive	inactive	inactive	–	–	inactive	inactive	inactive	inactive
N#Cc1ccccc1N	inactive	inactive	inactive	inactive	–	-12.6% (inactive)	inactive	inactive	inactive	inactive
CCC(C)c1cc(C(C)(C)C)cc(-n2nc3ccccc3n2)c1O (centres undefined)	19 µM (active)	inactive	inactive	inactive	inactive	-0.703% [at 42.5 µM] (inactive)	inactive	inactive	inactive	inactive
C=CC(=O)N(C)C	inactive	inactive	inactive	inactive	inactive	-4.19% (inactive)	inactive	inactive	inactive	–
Cc1ccc(C(=O)Cl)cc1	inactive	inactive	inactive	inactive	inactive	7.48% (inactive)	inactive	inactive	inactive	inactive
Cl/C=C\CCl	inactive	inactive	inactive	inactive	inactive	3.81% (inactive)	–	inactive	inactive	inactive
Cc1ccc(CCl)cc1	inactive	inactive	inactive	inactive	inactive	-1.8% (inactive)	inactive	inactive	inactive	inactive
COc1ccc(OC)c(CC(C)N)c1 (centres undefined)	inactive	inactive	inactive	inactive	–	–	inactive	inactive	inactive	inactive
COC[C@H](C)N(C(=O)CCl)c1c(C)csc1C	inactive	inactive	inactive	inactive	inactive	9.24% (inactive)	–	inactive	inactive	inactive
C[C@@H](Oc1ccc(Cl)cc1Cl)C(=O)O	inactive	inactive	inactive	inactive	–	–	inactive	inactive	inactive	inactive
COCC(=O)N(c1c(C)cccc1C)[C@H](C)C(=O)OC	inactive	inactive	inactive	inactive	inactive	-2.81% (inactive)	–	inactive	inactive	inactive
Cc1cccc(OP(=O)(Oc2cccc(C)c2)Oc2cccc(C)c2)c1	inactive	inactive	inactive	inactive	–	–	inactive	inactive	inactive	inactive
CCc1ccccc1C	inactive	inactive	inactive	inactive	inactive	0.837% (inactive)	inactive	inactive	inactive	inactive
BrC(Br)Br	inactive	inactive	inactive	inactive	inactive	0.336% (inactive)	inactive	inactive	inactive	inactive

SMILES	Potency [1]	Potency [2]	outcome [3]	Potency [4]	Potency [5]	activity change, positive = activation [6]	Potency [7]	Potency [8]	Potency [9]	Potency [10]
C[As+](C)(C)CC(=O)[O-]	inactive	inactive	inactive	inactive	inactive	5.87% (inactive)	inactive	inactive	inactive	inactive
Cc1cc(Cl)ccc1O[C@H](C)C(=O)O	inactive	inactive	inactive	inactive	–	–	inactive	inactive	inactive	–
CCCCOP(=O)(CCCC)OCCCC	inactive	inactive	inactive	inactive	inactive	-2.44% (inactive)	–	inactive	inactive	inactive
Nc1ccc(Cl)cc1C(=O)c1ccccc1	inactive	inactive	inactive	101 µM (active)	inactive	3.06% (inactive)	–	inactive	inactive	inactive
SCc1ccco1	inactive	inactive	inactive	inactive	–	–	inactive	inactive	inactive	inactive
CC(C)(C)c1cc([N+](=O)[O-])cc(C(C)(C)C)c1O	inactive	inactive	inactive	50.5 µM (active)	2.73 µM (active)	-56.9% (inactive)	6.92 µM (active)	inactive	inactive	inactive
Cn1[nH]nnc1=S	inactive	inactive	inactive	inactive	–	–	inactive	inactive	inactive	inactive
Oc1ccc(I)cc1	inactive	inactive	inactive	inactive	–	–	inactive	inactive	inactive	inactive
Nc1c(Oc2ccccc2)cc(O)c2c1C(=O)c1ccccc1C2=O	inactive	inactive	inactive	inactive	–	–	19 µM (active)	inactive	inactive	inactive
COP(N)(=S)OC	inactive	inactive	inactive	inactive	inactive	3.3% (inactive)	inactive	inactive	inactive	inactive
CC(C)CC(C)N (centres undefined)	inactive	inactive	inactive	inactive	inactive	0.671% (inactive)	inactive	inactive	inactive	inactive
CC(C)C(=O)Cl	inactive	inactive	inactive	inactive	inactive	-0.166% (inactive)	inactive	inactive	inactive	inactive
CC(=O)Nc1ccc2c(c1)Cc1ccccc1-2	inactive	inactive	inactive	inactive	–	–	inactive	inactive	inactive	inactive
O=[N+]([O-])c1ccc(Oc2ccc(C(F)(F)F)cc2[N+](=O)[O-])cc1	inactive	inactive	inactive	inactive	–	-23.5% (inactive)	19.5 µM (active)	inactive	inactive	inactive
N#CSCSC#N	17.8 µM (active) and 8.62 µM (active)	15.8 µM (active)	–	51.6 µM (active) and 50 µM (active)	27.9 µM (active) and 60.5 µM (active)	-81.6% (inactive) and -76.5% (inactive)	12.6 µM (active) and 21.7 µM (active)	inactive	50.1 µM (active) and 19.3 µM (active)	50.1 µM (active) and 21.7 µM (active)
CCS(=O)(=O)c1cccnc1S(=O)(=O)NC(=O)Nc1nc(OC)cc(OC)n1	inactive	inactive	inactive	–	inactive	6.39% (inactive)	inactive	inactive	inactive	inactive
O=C(O)COc1nc(Cl)c(Cl)cc1Cl	inactive	inactive	inactive	inactive	–	–	–	–	inactive	inactive
O=C(Cl)c1ccc(Cl)cc1	inactive	inactive	inactive	–	–	–	–	inactive	inactive	–
NC(=O)c1ccc(N)nc1	15.5 µM (active)	inactive	inactive	–	–	–	–	inactive	inactive	inactive
C[C@@H]1O[C@@H](O[C@@H]2C=C3CC[C@@H]4[C@H](CC[C@]5(C)[C@@H](c6ccc(=O)oc6)CC[C@]45O)[C@@]3(C)CC2)[C@H](O)[C@H](O)[C@H]1O	0.0268 µM (active)	inactive	inactive	–	0.0335 µM (active)	-58.9% [at 42.5 µM] (inactive)	0.0213 µM (active)	inactive	inactive	inactive
ClC(Cl)=C(Cl)Cl	inactive	inactive	inactive	–	–	–	inactive	inactive	inactive	inactive
CCCOCC(=Nc1ccc(Cl)cc1C(F)(F)F)n1ccnc1	inactive	inactive	inactive	101 µM (active)	–	–	48.9 µM (active)	–	–	–
